Test results taken from paper PMC7862700, “An all-to-all approach to the identification of sequence-specific readers for epigenetic DNA modifications on cytosine”.

Assays:
Assay in all cases: DAPPL (digital affinity profiling via proximity ligation, sequencing); 10 mM Tris-HCl pH 7.5, 50 mM NaCl, 1 mM DTT, 4% glycerol, room temperature, 30 min; GST-TFs on glutathione beads, 16-mer random dsDNA library, 0.1% formaldehyde crosslink after washing; high values mean tight binding
Details in all cases: protein: recombinant; tags: N-terminal GST; dsDNA, one strand shown
[1] = target: ETV1 (Homo sapiens, UniProt P50549 1-477)
Sequence of ETV1 (P50549 whole entry, the tested form may be a part): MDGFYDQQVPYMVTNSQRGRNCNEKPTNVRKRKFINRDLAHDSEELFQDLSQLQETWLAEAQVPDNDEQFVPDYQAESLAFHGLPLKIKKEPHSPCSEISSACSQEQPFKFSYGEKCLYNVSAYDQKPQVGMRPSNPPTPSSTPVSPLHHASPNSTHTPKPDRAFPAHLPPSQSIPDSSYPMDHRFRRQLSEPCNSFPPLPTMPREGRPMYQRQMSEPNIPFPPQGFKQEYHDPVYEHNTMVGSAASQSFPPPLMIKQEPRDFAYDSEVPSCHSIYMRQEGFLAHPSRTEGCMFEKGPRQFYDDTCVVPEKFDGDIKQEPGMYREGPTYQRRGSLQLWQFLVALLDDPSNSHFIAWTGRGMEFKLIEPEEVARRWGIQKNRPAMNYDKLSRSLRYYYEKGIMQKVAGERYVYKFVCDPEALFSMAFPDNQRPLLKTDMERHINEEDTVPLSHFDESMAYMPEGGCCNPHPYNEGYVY
Procedure, shortened: (§1)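 Each value of binding signal is a hexamer's read frequency for a factor divided by the same hexamer's frequency in the tag-only sample. Barcoded, bead-captured GST fusions of human transcription factors made in yeast were pooled with that sample and incubated with 200 nmole of a random double-stranded 16-mer DNA library in Tris/NaCl/DTT/glycerol buffer at room temperature for 30 min. Washing, 0.1% formaldehyde crosslinking, proximity ligation, PCR and Illumina NextSeq500 sequencing followed.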

[2] = target: T1, ERF (Homo sapiens, UniProt P50548 1-548)
T1 sequence: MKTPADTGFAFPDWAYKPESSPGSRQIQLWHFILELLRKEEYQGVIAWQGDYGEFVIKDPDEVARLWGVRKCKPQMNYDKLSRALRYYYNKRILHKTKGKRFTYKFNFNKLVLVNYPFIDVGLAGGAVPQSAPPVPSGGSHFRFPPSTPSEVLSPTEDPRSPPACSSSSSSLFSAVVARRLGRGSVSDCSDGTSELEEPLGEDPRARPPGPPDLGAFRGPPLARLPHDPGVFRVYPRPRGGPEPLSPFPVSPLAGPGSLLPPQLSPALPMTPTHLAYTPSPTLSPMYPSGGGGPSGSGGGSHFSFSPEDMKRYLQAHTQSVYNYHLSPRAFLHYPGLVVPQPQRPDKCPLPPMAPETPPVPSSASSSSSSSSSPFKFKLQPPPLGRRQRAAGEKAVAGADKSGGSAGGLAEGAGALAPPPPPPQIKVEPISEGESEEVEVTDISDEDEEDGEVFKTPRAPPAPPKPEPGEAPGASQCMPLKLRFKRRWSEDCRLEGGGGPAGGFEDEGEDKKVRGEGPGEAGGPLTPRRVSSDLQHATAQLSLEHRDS
Procedure, shortened: as §1

[3] = target: T2, ETV3L (Homo sapiens, UniProt Q6ZN32 1-361)
T2 sequence: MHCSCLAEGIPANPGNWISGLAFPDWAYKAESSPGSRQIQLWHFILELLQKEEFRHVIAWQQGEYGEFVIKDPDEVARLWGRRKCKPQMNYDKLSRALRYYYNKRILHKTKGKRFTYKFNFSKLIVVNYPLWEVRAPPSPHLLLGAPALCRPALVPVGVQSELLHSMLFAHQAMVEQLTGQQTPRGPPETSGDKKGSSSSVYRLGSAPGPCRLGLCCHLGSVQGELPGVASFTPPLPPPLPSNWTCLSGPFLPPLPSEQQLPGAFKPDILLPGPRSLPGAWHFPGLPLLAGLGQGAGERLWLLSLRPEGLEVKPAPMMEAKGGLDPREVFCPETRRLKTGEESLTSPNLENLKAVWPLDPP
Procedure, shortened: as §1

[4] = target: T3, ETS2 (Homo sapiens, UniProt P15036 1-469)
T3 sequence: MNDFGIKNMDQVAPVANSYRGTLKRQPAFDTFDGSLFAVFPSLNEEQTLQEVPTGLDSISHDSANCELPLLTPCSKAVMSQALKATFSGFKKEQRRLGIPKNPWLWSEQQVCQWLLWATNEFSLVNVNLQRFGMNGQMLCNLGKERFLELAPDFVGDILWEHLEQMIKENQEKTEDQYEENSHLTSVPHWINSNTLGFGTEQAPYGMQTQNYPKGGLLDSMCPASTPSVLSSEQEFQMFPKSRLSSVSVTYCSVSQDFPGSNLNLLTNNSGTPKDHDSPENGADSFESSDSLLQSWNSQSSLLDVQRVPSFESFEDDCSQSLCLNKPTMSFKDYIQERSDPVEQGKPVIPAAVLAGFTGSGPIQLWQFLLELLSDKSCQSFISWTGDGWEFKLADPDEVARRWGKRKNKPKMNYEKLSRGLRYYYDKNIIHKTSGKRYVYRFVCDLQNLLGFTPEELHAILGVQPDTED
Procedure, shortened: as §1

[5] = target: T4, SPDEF (Homo sapiens, UniProt O95238 1-335)
T4 sequence: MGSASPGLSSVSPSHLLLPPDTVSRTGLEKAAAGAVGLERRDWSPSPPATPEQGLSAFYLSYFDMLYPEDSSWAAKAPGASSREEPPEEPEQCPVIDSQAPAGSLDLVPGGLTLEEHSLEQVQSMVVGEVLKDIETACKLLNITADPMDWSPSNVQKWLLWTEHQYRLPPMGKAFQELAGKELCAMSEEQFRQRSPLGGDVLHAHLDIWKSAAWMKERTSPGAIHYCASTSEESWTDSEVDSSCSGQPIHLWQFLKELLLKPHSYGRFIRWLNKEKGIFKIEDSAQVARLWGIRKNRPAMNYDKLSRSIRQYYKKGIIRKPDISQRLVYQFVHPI
Procedure, shortened: as §1

[6] = target: T5, ETV7 (Homo sapiens, UniProt Q9Y603 1-341)
T5 sequence: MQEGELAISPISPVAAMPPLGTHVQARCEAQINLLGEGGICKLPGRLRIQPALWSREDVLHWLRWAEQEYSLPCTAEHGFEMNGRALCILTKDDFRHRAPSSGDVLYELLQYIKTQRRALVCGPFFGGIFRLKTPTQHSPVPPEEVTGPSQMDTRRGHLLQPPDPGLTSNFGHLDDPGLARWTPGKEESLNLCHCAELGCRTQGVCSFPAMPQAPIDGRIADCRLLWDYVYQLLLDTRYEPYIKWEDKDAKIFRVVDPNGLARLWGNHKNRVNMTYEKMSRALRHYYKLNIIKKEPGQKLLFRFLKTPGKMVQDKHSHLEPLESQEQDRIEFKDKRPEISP
Procedure, shortened: as §1

[7] = target: T6, ELF5 (Homo sapiens, UniProt Q9UKW6-2 1-255)
T6 sequence: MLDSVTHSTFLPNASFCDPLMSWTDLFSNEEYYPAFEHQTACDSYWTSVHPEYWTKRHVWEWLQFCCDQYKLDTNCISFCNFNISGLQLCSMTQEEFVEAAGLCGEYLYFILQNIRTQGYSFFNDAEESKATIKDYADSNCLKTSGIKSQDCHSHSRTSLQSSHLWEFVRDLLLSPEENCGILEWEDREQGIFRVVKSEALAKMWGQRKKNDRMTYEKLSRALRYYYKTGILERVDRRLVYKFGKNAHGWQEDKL
Procedure, shortened: as §1

[8] = target: T7, ETV3 (Homo sapiens, UniProt P41162-2 1-143)
T7 sequence: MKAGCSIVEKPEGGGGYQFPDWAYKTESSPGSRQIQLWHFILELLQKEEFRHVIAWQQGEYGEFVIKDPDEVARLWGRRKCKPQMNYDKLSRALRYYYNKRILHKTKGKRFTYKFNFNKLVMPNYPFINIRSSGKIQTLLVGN
Procedure, shortened: as §1

[9] = target: ETV6 (Homo sapiens, UniProt P41212 1-452)
Sequence of ETV6 (P41212 whole entry): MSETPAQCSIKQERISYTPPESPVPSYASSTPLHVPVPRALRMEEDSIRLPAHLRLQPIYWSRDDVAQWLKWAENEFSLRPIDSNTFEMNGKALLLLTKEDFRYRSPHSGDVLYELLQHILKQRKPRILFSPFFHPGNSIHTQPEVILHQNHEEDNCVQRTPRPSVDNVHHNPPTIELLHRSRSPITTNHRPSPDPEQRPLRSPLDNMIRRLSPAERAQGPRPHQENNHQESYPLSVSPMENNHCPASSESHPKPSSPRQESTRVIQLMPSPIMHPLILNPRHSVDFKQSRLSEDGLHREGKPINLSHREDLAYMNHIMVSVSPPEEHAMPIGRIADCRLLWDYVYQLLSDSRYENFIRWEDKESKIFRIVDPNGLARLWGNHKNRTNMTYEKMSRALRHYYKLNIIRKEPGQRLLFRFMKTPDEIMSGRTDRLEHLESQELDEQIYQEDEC
Procedure, shortened: as §1

## CCGAGC
[1]
  binding signal: 1.02 fold enrichment (6-mer frequency, TF over GST control)
[2]
  binding signal: 1.17 fold enrichment (6-mer frequency, TF over GST control)
[3]
  binding signal: 1.1 fold enrichment (6-mer frequency, TF over GST control)
[4]
  binding signal: 1.17 fold enrichment (6-mer frequency, TF over GST control)
[5]
  binding signal: 1.06 fold enrichment (6-mer frequency, TF over GST control)
[6]
  binding signal: 1.15 fold enrichment (6-mer frequency, TF over GST control)
[7]
  binding signal: 1.12 fold enrichment (6-mer frequency, TF over GST control)
[8]
  binding signal: 1.04 fold enrichment (6-mer frequency, TF over GST control)
[9]
  binding signal: 1.13 fold enrichment (6-mer frequency, TF over GST control)
